Screening results (PubChem)
Compounds with a hit are over-represented: about 11% of the library has one in this group of screens.
Pf growth 48h: P. falciparum growth inhibition at 48 hours (one generation); P. falciparum luciferase growth in erythrocytes, 48 h; Potency, µM (titrated, usually from 28.7 µM), without a hit: at the highest dose activity change, negative = inhibition, most hits filed as inhibitors; actives 5.9% (n = 310,000); AID 504832
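Here the parasites carry a stable luciferase gene and grow inside erythrocytes in Albumax-based RPMI medium with compound for one erythrocytic cycle. Activity is scored as loss of luminescent signal.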
HCV inhibitor: blocks hepatitis C virus; actives 3.4% (n = 340,000); Huh7.5.1 HCVcc-Cre infection, luciferase reporter, 44 h; AID 651820; Potency, µM (titrated, usually from 41.8 µM), for inactives: top-dose activity change, negative = inhibition, actives largely listed as inhibitors
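Cells seeded at 1,000/well and cultured 4 h, then compounds added followed by HCVcc-Cre virus (~0.5 moi). After 44 h further culture, luciferase substrate was added, plates held 15 min at room temperature, and luminescence read for 15 sec.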
Pf growth 96h: P. falciparum growth inhibition at 96 hours. P. falciparum luciferase reporter growth, 96 h. Potency, µM (doses to about 28.7 µM), inactives show top-dose activity change, negative = inhibition, most hits filed as inhibitors. actives 6.9% (n = 320,000). AID 504834
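Luminescence readout: decreased luciferase signal marks inhibited growth of reporter-expressing P. falciparum in infected red cells (2% hematocrit, 0.05% parasitemia final), exposed to compound two generations (96 h, 37 C, 5% CO2).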
AmpC detergent: inhibitors of E. coli AmpC beta-lactamase with detergent | AID 485294 | actives 0.041% (n = 370,000) | Potency, µM (highest dose often 114 µM), inactives show at the top dose activity change, negative = inhibition, usual class: inhibitors | AmpC hydrolysis of nitrocefin, absorbance 480 nm, 0.01% Triton | P00811;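 also: 0% = no-compound wells and -100% = no-enzyme wells; nearly all actives have a fitted effect of over 25% in size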
Target sequence (P00811 whole entry, looked up): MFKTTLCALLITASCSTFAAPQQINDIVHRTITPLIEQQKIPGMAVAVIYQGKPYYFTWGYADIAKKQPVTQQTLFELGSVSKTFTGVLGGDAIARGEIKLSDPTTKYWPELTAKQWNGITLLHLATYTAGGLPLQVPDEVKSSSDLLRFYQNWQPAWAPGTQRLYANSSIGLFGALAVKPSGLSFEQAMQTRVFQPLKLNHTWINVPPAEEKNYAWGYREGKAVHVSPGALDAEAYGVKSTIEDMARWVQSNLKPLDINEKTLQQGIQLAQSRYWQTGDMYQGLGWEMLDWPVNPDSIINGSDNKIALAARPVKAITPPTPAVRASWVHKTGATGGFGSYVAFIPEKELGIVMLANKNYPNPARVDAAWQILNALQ
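20 mM phosphate pH 7.0 + 0.01% (detergent screen) or 0.0001% Triton X-100; 5.3 nM AmpC reagent; cpd preinc 15 min RT; nitrocefin (800 uM stock) to start; A480 q20 s × 4 min; Activity was normalised to no-enzyme and no-compound control wells.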
AMA1-RON2 inh: inhibitors of Plasmodium falciparum AMA1-RON2 interaction. Potency, µM (highest dose often 58.2 µM), without a hit: at the highest dose activity change, negative = inhibition, hits mostly inhibitors. AlphaScreen AMA1-biotinylated RON2 peptide binding. actives 0.2% (n = 360,000). AID 720542;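 also: 0% = vehicle wells and -100% = peptide control; nearly all actives have a fitted effect of over 45% in size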
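AMA1 (3D7) with his tag at 25 nM final met compounds first, then biotinylated RON2 peptide at 25 nM; detection used donor plus acceptor beads, 10 µg/mL apiece, read by AlphaScreen after 30 min at room temperature.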
AmpC no deterg: inhibitors of E. coli AmpC beta-lactamase without detergent; actives 0.52% (n = 330,000); AmpC nitrocefin hydrolysis, absorbance 480 nm, 0.0001% Triton; Potency, µM (doses to about 57.1 µM), for inactives: top-dose activity change, negative = inhibition, most hits filed as inhibitors;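 also: plate controls were no compound for no effect and no enzyme for full effect; nearly all actives have a fitted effect of over 20% in size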
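AmpC (5.3 nM in the dispensed reagent) in 20 mM phosphate pH 7.0 with 0.01% (detergent screen) or 0.0001% Triton X-100 was preincubated with compounds for 15 min at room temperature. Nitrocefin was then added from an 800 uM solution, and hydrolysis was followed at 480 nm.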
* hit, by the source's call; ? = inconclusive; / = no result given; ! = not confirmed by another sample. Calls follow the shape of the dose curve; as a rule, active = well fitted curve in the direction sought with a large enough effect; inconclusive = small, poorly fitted or top-dose-only effect, or another doubt; inactive = no such curve, though single readings can be large; an effect the other way counts as inactive or inconclusive. Unless noted, % is scaled to controls: 0 for no effect and ±100 for the full control effect; potency is read from the fitted curve at half-maximal effect.

SMILES	Pf growth 48h	HCV inhibitor	Pf growth 96h	AmpC detergent	AMA1-RON2 inh	AmpC no deterg
S=C(Nc1ccc(Cc2ccncc2)cc1)Nc1cccc(Cl)c1	16%	-9%	13µM*	1%	46%	-39%
Cc1ccc(N2C(=O)c3ccccc3C2C(=O)c2ccc(C)c(C)c2O)cc1 (stereo unspecified)	?	-29%	5.2µM*	-5%	?	-25%
Cc1ccc(S(=O)(=O)N2CCC(C(=O)Nc3ccccc3N3CCCC3)CC2)cc1	?	-22%	0%	-10%	-26%	-21%
CCOc1cc(CNC(=O)C2COc3ccccc3C2)cc(OCC)c1OCC (stereo unspecified)	/	/	/	16%	/	/
COc1ccc(CN2CC(=O)N3[C@H]4c5ccc(OC)cc5OC[C@@H]4[C@H](c4ccccc4)[C@]3(C)C2=O)cc1	4.7µM*	?	?	9%	-7%	57%
COc1ccccc1N1CCN(C(=O)Nc2cccc(Cl)c2)CC1	/	10%	-20%	0%	-2%	34%
Cc1ccc2c(=O)cc(C(=O)Nc3ccc(S(=O)(=O)Nc4onc(C)c4C)cc3)oc2c1C	/	/	/	27%	/	/
O=C(COc1ccccc1F)Nc1ccc2oc(-c3cccc(Cl)c3)nc2c1	/	/	/	20%	/	/
CC(=O)N1CCCc2cc(S(=O)(=O)Nc3ccc(C)c(F)c3)ccc21	/	/	/	-4%	/	/
O=C1NC(=S)N/C1=C/c1ccc(-c2c(Br)cc([N+](=O)[O-])cc2Br)o1	?	8.9µM*	?	-8%	/	?
COc1ccc(CNC(=O)CC(c2ccc(OC)c(OC)c2)N2Cc3ccccc3C2=O)cc1 (stereo unspecified)	/	/	/	3%	/	/
CC1=C(C(=O)OCC2CCCO2)C(c2cccc(O)c2)NC(=O)N1 (stereo unspecified)	14%	18%	34%	-2%	5%	-9%
CCc1ccc(/C=N/NC(=O)c2cc(-c3ccccc3OC)nc3ccccc23)s1	/	-22%	2.6µM*	?	54%	7%
Oc1ccccc1-c1nc(-c2cccs2)c(-c2cccs2)[nH]1	/	/	/	22%	/	/
CCOCCCNC(=O)Cn1cc2c(n1)CCCCC2	12%	19%	51%	?	20%	45µM*
CC(C)NC(NC(=O)/C=C/c1ccccc1)C(Cl)(Cl)Cl (stereo unspecified)	2%	19%	1µM*	-1%	10%	-18%
CCOCCCNC(=S)Nc1ccc2nc3n(c(=O)c2c1)CCCCC3	-11%	-2%	-20%	-7%	7%	-15%
COc1ccc(-c2nc3c4ccccc4n(CC(=O)N4CCN(c5ccc(F)cc5)CC4)c(=O)n3n2)cc1	/	/	/	4%	/	/
Cc1ccc(Nc2nc(N)c([N+](=O)[O-])c(NCc3ccco3)n2)cc1	0%	?	12µM*	-6%	-21%	-43%
Cc1ccnc2c1ccc1cccnc12	1.2µM*	2.2µM*	0.83µM*	0%	?	6%
CCN(CC)CCNC(=O)c1ccc(NC(=O)c2cccc(S(=O)(=O)Nc3ccc(C)cc3)c2)cc1	0.37µM*	-5%	1.2µM*	-3%	-11%	58%
COCCCNC(=O)c1ccc(N2CCOCC2)c(NS(=O)(=O)c2ccc(OC)cc2)c1	-14%	0%	/	-10%	-8%	-1%
O=C(NCCCCc1ccccc1)C12CN(Cc3ccccc3)CC1C(c1ccc([N+](=O)[O-])cc1)=NO2 (stereo unspecified)	13µM*	?	?	-8%	-16%	-2%
CCN(CC)CCCNc1nc(N)c([N+](=O)[O-])c(N2CCCCCC2)n1	-6%	-1%	2.9µM*	-2%	-3%	-10%
COc1ccc(NC(=O)C2CCN(S(=O)(=O)c3ccc(C)cc3)CC2)cc1OC	-11%	-9%	5.2µM*	-6%	6%	-7%
SMILES	Pf growth 48h	HCV inhibitor	Pf growth 96h	AmpC detergent	AMA1-RON2 inh	AmpC no deterg
CCOc1ccccc1CN(Cc1ccco1)S(=O)(=O)c1ccc(-n2cnnn2)c(OC)c1	10µM*	?	/	4%	-6%	27%
COc1ccc(NS(=O)(=O)c2cc(NC(=O)C3CCCO3)ccc2N2CCCCC2)cc1 (stereo unspecified)	5.2µM*	?	?	-7%	-1%	69%
COc1ccccc1CNC(=O)c1cc(-c2ccccc2)nn1Cc1cc(C)no1	?	?	?	1%	-11%	-14%
Cc1cccc(OCc2nnc(SCC(=O)c3cccs3)n2C)c1C	-23%	/	8.3µM*	-9%	-1%	15%
CCOc1ccc(C(C)C)cc1S(=O)(=O)Nc1cccc(-c2ccc(N3CCOCC3)nn2)c1	/	/	/	14%	/	/
COCCNC(=S)Nc1ccc2nc(N3CCOCC3)cc(C)c2c1	0%	?	25%	?	5%	-16%
COC(=O)Nc1c(-c2ccccc2)nc2ccccn12	8%	1%	/	?	3%	-14%
Cc1ccc(C(C)C)c(OCC(=O)N2CCN(Cc3nc4cc([N+](=O)[O-])ccc4n3C)CC2)c1	-7%	4%	12µM*	-5%	-4%	261%
CCN(CC)CCNC(=O)c1ccc(NC(=O)Nc2cccc3ccccc23)cc1	13µM*	-21%	9.3µM*	-6%	12%	-1%
COc1ccc(-n2nc([N+](=O)[O-])c(=NCCc3ccc(C)cc3)n2O)cc1	26%	0%	?	-6%	?	-7%
COc1cccc(N2C(N)=NC(N)=NC2(C)C)c1	0.13µM*	-13%	-19%	-10%	8%	-19%
COc1ccc(-n2c(C)cc(C(=O)C[N+]34CCN(CC3)CC4)c2C)cc1	-16%	2%	5.9µM*	-8%	-5%	47%
Cc1cc(NC(=O)c2ccc3nc(-c4ccccc4)c(-c4ccccc4)nc3c2)no1	5.2µM*	-1%	4.7µM*	3%	-6%	-13%
COc1c2c(cc3oc(=O)ccc13)OC(C)(C)C=C2	7%	?	0.0047µM*	0%	-3%	-50%
COC(=O)C1=C(C)NC(C)=C(C(=O)OCC2CCCO2)C1c1cccc(Br)c1 (stereo unspecified)	9.3µM*	-9%	?	12%	28%	118%
CC(C)(Oc1ccc(Cl)cc1)C(=O)N(Cc1ccccc1)c1ccccn1	?	1%	1.9µM*	?	17%	62%
CCCCNC(=O)c1ccc(N2CCOCC2)c(NS(=O)(=O)c2ccc(OC)cc2)c1	7.4µM*	3%	49%	-6%	-2%	56%
CCOC(=O)c1c(NC(=O)c2cc3ccccc3c(=O)o2)sc2c1CCC(C(C)(C)C)C2 (stereo unspecified)	/	/	/	13%	/	/
C=Cc1ccc(Cn2c(C(=O)O)c(CNCc3ccc(F)cc3)c3ccc(C)cc32)cc1	/	/	/	10%	/	/
